Screening results as filed in PubChem BioAssay.
3CLpro inhibitor = SARS-CoV 3CLpro protease inhibition. recombinant SARS-CoV 3CLpro, quenched FRET peptide cleavage. P0C6X7. 0.14% of 290,000 active. inhibition, % at 6 µM. AID 1706; in the data active = inhibition above about 12%
BJeLR viability = kills HRASV12-expressing BJeLR cells; BJeLR (HRASV12) viability, CellTiter-Glo ATP luminescence, 48 h; inhibition, % (concentration not given with the values); 0.17% of 300,000 active; AID 1554; in the data active = inhibition above about 50%
PrPC surface inh = inhibitors of human cell surface prion protein PrPC; AID 720596; inhibition, % at 13.8 µM; 0.43% of 370,000 active; TR-FRET read-out; in the data active = inhibition above about 24%; note: 0% = median of the test wells and 100% = reference compound wells
VHR inh abs = inhibitors of human VHR1 phosphatase (DUSP3); P51452; recombinant VHR phosphatase, pNPP absorbance; inhibition, % at 13.3 µM; 0.52% of 290,000 active; AID 1654; in the data active = inhibition above about 50%
Target sequence (P51452 whole entry, looked up): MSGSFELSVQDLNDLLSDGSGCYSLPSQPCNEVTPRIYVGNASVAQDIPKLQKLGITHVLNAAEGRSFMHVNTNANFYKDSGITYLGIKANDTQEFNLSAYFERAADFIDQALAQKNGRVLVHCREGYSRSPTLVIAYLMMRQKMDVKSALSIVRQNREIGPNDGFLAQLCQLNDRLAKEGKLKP
Starred values were filed as active, the others as inactive; nt = not tested or not shown; ! = a repeat was not active. Sampled rows, rich in hits. Any-hit rate of the full collection: about 1.1%.

SMILES | 3CLpro inhibitor | BJeLR viability | PrPC surface inh | VHR inh abs
O=C(Nc1ccc(Br)cn1)c1ccc(Cl)s1 | -4 | 1 | 14 | 52*
Cn1cnc(S(=O)(=O)N2CCN(c3cccc(C(F)(F)F)c3)CC2)c1 | 0 | 3 | 10 | 50*
COc1ccc(C(C)=O)cc1COC(=O)C1CCN(C(=O)c2ccc(Cl)cc2)CC1 | nt | nt | -5 | nt
COCc1[nH]nc2c1C(c1ccc(C)cc1)NC2=O (stereo unspecified) | nt | nt | 0 | nt
c1ccc(CN2CCN(c3ncnc4c3[nH]c3ccccc34)CC2)cc1 | 2 | 5 | 56* | 15
COc1ccc(C(=O)Nc2cccc(C(=O)NCc3ccccc3)c2)cc1 | -2 | -2 | 16 | 26
Cn1c(SCC(=O)N2CCc3ccccc3C2)nnc1-c1cccs1 | -6 | -3 | -2 | 1
N#Cc1cn(N2CCCCC2)c(=O)[nH]c1=O | -3 | -1 | -10 | 10
O=C(O)c1ccccc1C(=O)N1CCN(c2cccc(Cl)c2)CC1 | -2 | -5 | 4 | -5
O=C1ON=C(c2ccccc2)/C1=C\c1ccco1 | 2 | 1 | -7 | 17
COc1ccccc1N1CCN(CC(O)COc2cccc3ccccc23)CC1 (stereo unspecified) | 17*! | 4 | -9 | -3
CCn1c(=O)n(CC)c2cc(N3CCCC3)c(NC(=O)c3ccccc3OC)cc21 | -1 | 0 | 12 | 52*
CCCc1cc(=O)oc2c(CN(CC)CC)c(O)c(Cl)cc12 | 3 | -3 | 0 | -6
CC(=O)[C@]1(O)Cc2c(O)c3c(c(O)c2[C@@H](O[C@H]2C[C@H](N)[C@H](O)[C@H](C)O2)C1)C(=O)c1ccccc1C3=O | nt | 82* | nt | nt
CCCCCCCCN1C(=O)[C@@H](CC(=O)NCc2ccc(OC)c(OC)c2)C[C@@]2(C(=O)OC)C1=C[C@H](C(C)C)O[C@@H]2C1CC1 | nt | nt | 11 | nt
CNC1=C(N(C(C)=O)c2ccc(Br)cc2)C(=O)c2ccccc2C1=O | 10 | 51* | -22 | 39
CS(=O)(=O)N(CC(=O)NCC1CCCO1)c1cccc([N+](=O)[O-])c1 (stereo unspecified) | 7 | 4 | -4 | 56*
CC(=O)O[C@H]1C[C@@H]2OC3C=C(C)CCC3(C)[C@@]1(C)[C@@]21CO1 (stereo partly specified) | nt | nt | 88* | nt
CCc1c(C)c(C#N)c2nc3ccccc3n2c1-n1nc(C)cc1C | -5 | 14 | -3 | 1
COc1cccc(CNC(=O)c2ccc(CS(=O)(=O)Cc3ccccc3C)o2)c1 | -7 | 2 | 0 | 58*
C=CCn1c(C)c(C(=O)OCC)c2cc(O)c3ccccc3c21 | 1 | -4 | 4 | 21
O=C(NCc1cccc(C(F)(F)F)c1)c1ccc2nc([C@@H]3O[C@H](CO)[C@@H](O)[C@H]3O)[nH]c2c1 | nt | nt | 2 | nt
O=C1C2C3CC(C(Br)C3Br)C2C(=O)N1c1nccs1 (stereo unspecified) | nt | -2 | 6 | nt
COc1cc(OC)c(-c2c3cc(O)c(=O)cc-3oc3cc(O)c(O)cc23)cc1OC | -2 | nt | -19 | 7
O=S(=O)(NCCc1cn2ccccc2n1)c1ccc(-c2ccccc2)cc1 | 4 | 2 | -2 | 57*
SMILES | 3CLpro inhibitor | BJeLR viability | PrPC surface inh | VHR inh abs
COCC(=O)NCc1ccc2c(c1)cc(C)n2C | -5 | -3 | -9 | -11
Cc1cccc(NC(=O)N2CCCCCC2)c1 | -1 | 1 | -1 | 15
COc1cc(Nc2ccc(S(N)(=O)=O)cc2)c([N+](=O)[O-])nc1[N+](=O)[O-] | 0 | -8 | -57 | -4
COc1ccc(C=C2C=C(C(C)(C)C)C(=O)C(C(C)(C)C)=C2)cc1OC | 4 | 80* | -1 | 16
Cc1ccc(C2NC(=O)c3c(sc(C)c3C)N2)c(O)c1 (stereo unspecified) | -2 | 1 | -4 | 51*
CN1CCN(CC(=O)N2N=C(c3cccs3)CC2c2ccco2)CC1 (stereo unspecified) | -2 | 12 | -8 | -2
COc1ccc(CN2C(=O)CSCC2(C)C(=O)NC(C)C)cc1 (stereo unspecified) | nt | nt | 0 | nt
N#Cc1ccccc1NC(=O)COC(=O)c1ccc(F)cc1F | 1 | 1 | 5 | 53*
c1csc(CN2CCNCC2)c1 | 0 | -7 | 3 | 56*
COC(=O)C1CN(C#N)N(c2ccc(Cl)cc2)C12c1ccccc1-c1ccccc12 (stereo unspecified) | 2 | 84* | nt | 12
